# The list is not random: actives were taken first. Their share in the collection is about 4.5%.
# ZTA counter: counter-screen for EBNA-1 inhibitors: inhibitors of Epstein-Barr virus ZTA; 0.15% of 320,000 active; P03206; ZTA-DNA binding, fluorescence polarization; inhibition, % at 11 µM; in the data active = inhibition above about 33%
# Target sequence (P03206 whole entry, looked up): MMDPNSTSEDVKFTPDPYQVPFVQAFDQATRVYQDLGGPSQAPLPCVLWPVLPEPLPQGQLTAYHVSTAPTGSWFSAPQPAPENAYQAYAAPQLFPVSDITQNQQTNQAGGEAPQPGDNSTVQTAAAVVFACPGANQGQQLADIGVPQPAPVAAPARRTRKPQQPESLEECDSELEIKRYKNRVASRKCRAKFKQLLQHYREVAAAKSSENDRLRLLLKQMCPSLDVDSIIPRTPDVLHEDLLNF
# TPT1 inh: inhibitors of Candida albicans tRNA 2'-phosphotransferase TPT1; recombinant caTPT1, FP RNA substrate dephosphorylation; inhibition, % at 5 µM; 0.81% of 300,000 active;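 active = inhibition above the mean of all tested compounds plus 3 SD, set per screening campaign, cut at about 24% in these data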;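 note: plate controls were DMSO alone for no effect and ferristatin control at 100 nM for full effect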
# Rpn11 inh: blocks the human proteasome subunit Rpn11; O00487; human 26S proteasome, Ub4-pepOG fluorescence polarization; 20S core pre-blocked with epoxomicin; inhibition, % at 20 µM; 0.59% of 360,000 active;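 active = inhibition at 20 µM, scaled to each plate's controls, above about 33%, limit read from the data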
# dFosB act-1: mouse delta FosB homodimer activation | P13346 | purified delta FosB, TAMRA-CDK5 oligo fluorescence polarization; percent of positive-control signal above neutral wells | activation, % at 25 µM | 0.99% of 340,000 active | AID 493131;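 active = mean activation above about 17%, with every replicate also reaching it, limit read from the data, passing the limit was not always enough; inconclusive = only one of the two conditions met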
# Target sequence (P13346 whole entry, looked up): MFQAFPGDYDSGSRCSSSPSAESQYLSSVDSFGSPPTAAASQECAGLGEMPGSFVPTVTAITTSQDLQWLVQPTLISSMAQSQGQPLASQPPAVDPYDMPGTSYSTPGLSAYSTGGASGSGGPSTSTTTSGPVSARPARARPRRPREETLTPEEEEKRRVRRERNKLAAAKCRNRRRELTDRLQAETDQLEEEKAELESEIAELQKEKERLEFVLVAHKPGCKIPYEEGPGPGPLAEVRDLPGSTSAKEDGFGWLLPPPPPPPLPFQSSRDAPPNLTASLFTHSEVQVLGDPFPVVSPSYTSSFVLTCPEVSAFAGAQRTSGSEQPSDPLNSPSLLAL
# EBNA-1 inhibitor: blocks EBNA-1 binding to DNA. 0.34% of 300,000 active. inhibition, % at 14.8 µM. EBNA-1 DNA binding, fluorescence polarization; in the data active = inhibition above about 28%
# GRIN3A LBD mod: modulators (binders) of human NR3A ligand-binding domain. 2.5% of 340,000 active. NR3A LBD differential scanning fluorimetry, Tm shift; 0% = protein alone, 100% = glycine-bound protein. Tm shift relative to glycine control, % at 25 µM. AID 1259313;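 active = melting temperature shift of at least 10% of the positive control shift, at one fixed dose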
# dFosB act-2: enhances mouse delta FosB homodimer binding to DNA; shares compounds with dFosB act-1; purified delta FosB, TAMRA-CDK5 oligo fluorescence polarization; normalised: neutral wells 0, positive control 100; activation, % at 24.9 µM; 2,400 tested, under 10 active; AID 588690;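 active = highest replicate activation at or above 34% and every replicate reaching that threshold; inconclusive = meets only one of the two criteria; inactive = meets neither criterion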;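 note: higher polarization means more probe DNA bound by delta FosB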
# An asterisk follows results filed as active; ? = inconclusive; / = not tested or not shown.
SMILES,ZTA counter,TPT1 inh,Rpn11 inh,dFosB act-1,EBNA-1 inhibitor,GRIN3A LBD mod,dFosB act-2
CCS(=O)(=O)N1CCC(C(=O)NCc2ccc(OC)cc2)CC1,-3,-5,-8,-2,-2,-1,/
S=C(N/N=C/c1ccccc1Cl)Nc1cccc(Cl)c1Cl,-2,3,5,36*,14,3,3
Cc1cc(C)c(NC(=O)Cn2c(=O)c3cccn3c3ccccc32)c(C)c1,-5,-1,3,39*,0,-2,3
CS(=O)(=O)N(CC(=O)Nc1c(F)cccc1F)c1ccc(C23CC4CC(CC(C4)C2)C3)cc1,-4,0,-3,54*,5,-10,-6
CCN(C(=O)COC(=O)CCc1ccccc1OC)c1c(N)n(Cc2ccccc2)c(=O)[nH]c1=O,7,1,-1,28*,4,0,2
O=C(Nc1ccc2oc(-c3ccccc3Cl)nc2c1)c1ncn[nH]1,-3,-1,8,2,-13,-5,/
O=C(Nc1cnc2ccccn2c1=O)c1ccc(Cl)cc1Cl,-11,-1,-2,19*,0,0,5
Cc1cc(NC(=O)c2ccc(Br)c([N+](=O)[O-])c2)no1,-4,0,-2,46*,-2,-4,1
CC1(C(=O)OCC(=O)Nc2ccc(C(N)=O)cc2)CC1(Cl)Cl (stereo unspecified),-8,1,-4,0,3,0,/
CC(=O)Nc1ccc(NC(=O)c2ccc(NS(=O)(=O)c3cc(C(C)(C)C)cc(C)c3C)cc2)cc1,11,-4,5,54*,12,26*,9
COc1ccc([N+](=O)[O-])cc1N(CC(O)CN1C(=O)NC(C)(C)C1=O)S(=O)(=O)c1ccc(C)cc1 (stereo unspecified),/,/,5,/,/,/,/
CCCCCCCCOC(=O)C(NC(=O)CCC(=O)Nc1ccc(S(N)(=O)=O)cc1)C(O)c1ccccc1 (stereo unspecified),-6,-3,10,-13,-3,-2,/
Cc1nc(CNC(=O)CC2C(=O)NCCN2Cc2ccc(F)cc2)cs1 (stereo unspecified),/,/,-13,-7,/,0,/
COc1ccc(S(=O)(=O)NCc2ccccn2)cc1C,/,/,-2,/,/,/,/
COc1ccc2c(Cl)c(C(=O)N/N=C/c3ccc4c(c3)OCO4)sc2c1,13,2,3,34*,15,19*,0
O=C(CN1C(=O)N/C(=C\c2ccccc2OCc2ccc(C(=O)O)cc2)C1=O)Nc1ccccc1F,21,-2,0,-14,7,-3,/
Cc1ccc(NC2=NC(c3ccc(F)cc3)n3c(nc(C)cc3=O)N2)cc1 (stereo unspecified),-2,-2,-4,-7,0,1,/
NS(=O)(=O)c1ccc(CCNC(=O)c2ccc(Cn3c(=O)[nH]c4ccccc4c3=O)cc2)cc1,-4,-1,-6,34*,-18,-1,-10
O=C(NN1CCOCC1)c1cc(-c2ccc(Br)cc2)nc2ccccc12,-13,1,-16,-17,11,-3,/
O=C(CN1C(=O)c2ccccc2S1(=O)=O)NCCc1ccc(F)cc1,/,/,4,0,/,4,/
Cn1c2ccccc2c2cnn(CC(=O)Nc3ccc(F)cc3F)c(=O)c21,9,-2,13,21*,10,0,3
COc1ccc(/C=N/NC(=O)c2cc3cc(OC)c(OC)cc3[nH]2)cc1,4,3,11,-10,-22,4,/
Cc1cccc(NC(=O)Nc2ccc(Cl)cc2)n1,7,-3,7,-3,3,1,/
O=C(Nc1nc2ccc(SC(F)F)cc2s1)c1ccc(NS(=O)(=O)c2ccc(F)c(F)c2)cc1,14,-4,5,38*,0,47*,5
Nc1cc(-c2ccc(Br)cc2)nn1S(=O)(=O)c1ccccc1,-3,-2,1,1,12,-6,/
SMILES,ZTA counter,TPT1 inh,Rpn11 inh,dFosB act-1,EBNA-1 inhibitor,GRIN3A LBD mod,dFosB act-2
Cc1ccc(C)c(N(C(=O)c2ccco2)C(C(=O)NC2CCCC2)c2ccco2)c1 (stereo unspecified),4,2,-3,-10,-8,1,/
CC(=O)Nc1ccc(S(=O)(=O)NCCC(=O)OCC(=O)c2cccc(Br)c2)cc1,/,/,2,-7,/,-2,/
O=C(Nc1ccccc1)OCCNC(=O)c1cccc(Br)c1,-5,-3,-4,2,-7,-8,/
Cn1c(=O)c2c(ncn2CC(=O)Nc2nc(-c3ccc(F)c(F)c3)cs2)n(C)c1=O,2,-1,-1,32*,-2,2,9
O=C(Cn1nc(C(=O)O)c2ccccc2c1=O)Nc1ccc(F)cc1F,11,-3,-3,26*,-5,2,3
Cc1ccc(C)c(NC(=O)Cn2nnc(C(=O)NCc3ccco3)c2N)c1,-6,3,-4,30*,-18,2,-5
Nc1ccc2c(C(F)(F)F)cc(C(F)(F)F)nc2n1,-13,1,-1,-3,-10,-1,/
COc1cccc(/C=C/C(=O)c2cccc([N+](=O)[O-])c2)c1,-3,3,1,1,-5,-5,/
COc1cc([N+](=O)[O-])ccc1NC(=O)CCCOc1ccc(C)cc1,-8,-2,-3,-23,-7,-7,/
COc1ccc(C(C(=O)NC2CCCCC2)N(C(=O)c2snc(C(N)=O)c2N)c2ccc(OC)cc2OC)cc1 (stereo unspecified),17,1,8,?,-6,-1,/
Cc1csc2ncnc(NNC(=O)c3ccc(Cl)cc3)c12,-23,-9,2,28*,5,0,2
O=C(Nc1nc(-c2ccccc2)nc2ccccc12)c1ccc(F)cc1,3,1,-7,22*,4,-2,-2
COc1ccc2c(c1)c(=O)c(C(=O)c1ccc(F)cc1)cn2CC(=O)Nc1ccc(F)cc1,-4,-19,1,20*,-9,-1,-3
O=C(NC1CCS(=O)(=O)C1)c1c(NC(=O)C2COc3ccccc3O2)sc2c1CCCC2 (stereo unspecified),-6,-6,0,40*,4,-1,0
O=C(Nc1nccs1)c1cc2c(s1)-c1ccccc1OC2,0,-1,-9,37*,11,-7,3
COc1cc(/C=N/NC(=O)c2cc(C3CC3)[nH]n2)cc(OC)c1OC,7,1,10,20*,4,0,-1

# Screening data: PubChem BioAssay, several laboratories
